Measured values: the supplement of paper PMC10849652
About 7,900 targets were measured; listed, in parts, are those with a hit and a random draw of the rest. About 0.6% of all pairs of compound and target were hits. Unmarked numbers belong to inactive results.

Assays:
Assay in all cases: log2 fold change, soluble protein after heating vs DMSO (PISA); higher = thermal stabilisation; K562 cells, 10 uM, 30 min; active = over 0.2 and 3.5 SD of the protein, either way, in both replicates (recomputed)
[1] = compound: C#Cc1cccc(Nc2ncnc3cc(OCCOC)c(OCCOC)cc23)c1 [erlotinib]
In short: (§1)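 Quantification of soluble protein used TMTpro 16plex LC-MS/MS, with channel sums equalised. Samples were the supernatant after 21,000xg for 90 min of pooled aliquots from K562 cells (2×10^6 cells/mL) treated with 10 μM compound for 30 min, heated for 3 min over 48°C-58°C, and extracted in PBS with 0.5% NP-40 at 4°C. Values, from duplicates, describe thermal stability against control samples on a log2 fold-change scale.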

[2] = compound: C/C(=N\NC(=O)C1=CC(=CC=C1)S(=O)(=O)N2CCOCC2)/C3=C(C=CC(=C3)Cl)O
In short: as §1

[3] = compound: C1=CC(=C(C=C1Cl)C2=NC3=NC=CN=C3C(=N2)NC4=CC=NC=C4)F
In short: as §1

[4] = compound: C1=CC(=CC=C1C2=NC3=C(N2)C=C(C=C3)C(=O)N)OC4=CC=C(C=C4)Cl
In short: as §1

[5] = compound: C1=CC2=C(C=CC(=C2)/C=C\3/C(=O)NC(=NCC4=CC=CS4)S3)N=C1
In short: as §1

[6] = compound: C1=CC2=NC=CN=C2C=C1/C=C/3\C(=O)NC(=O)S3
In short: as §1

[7] = compound: C1=CC=C(C=C1)C2=NC(=C(N2)C3=CC=NC=C3)C4=CC(=C(C=C4)Cl)O
In short: as §1

[8] = compound: C1=CC=C2C(=C1)C3=NNC4=CC=CC(=C43)C2=O
In short: as §1

[9] = compound: C1CCN(C1)C(=O)NC2=CC=CC(=C2)NC3=NC=C(C(=N3)NCCC4=CN=CN4)Br
In short: as §1

[10] = compound: C1CN(CCC1(CC2=CC=C(C=C2)Cl)N)C3=NC=NC4=C3C=CN4
In short: as §1

[11] = compound: C1COCCN1CCN2C3=CC=CC=C3N=C2NC(=O)C4=CC(=CC=C4)[N+](=O)[O-] [IRAK-1-4 Inhibitor I]
In short: as §1

[12] = compound: C=CC(=O)N1CCC[C@@H](n2nc(-c3ccc(Oc4ccccc4)cc3)c3c(N)ncnc32)C1 [ibrutinib]
In short: as §1

[13] = compound: CC(=O)c1cnc2ccc(-c3cc(Cl)c(O)c(Cl)c3)nc2c1N[C@H]1CC[C@H](CN(C)C)CC1
In short: as §1

[14] = compound: CC(C)(C)Cn1c(N)nc2ccc(-c3[nH]c(C(C)(C)C)nc3-c3ccc(F)cc3)nc21 [ralimetinib]
In short: as §1

[15] = compound: CC(C)(O)CC(=O)NCCn1ccc2ncnc(Nc3ccc(Oc4cccc(C(F)(F)F)c4)c(Cl)c3)c21
In short: as §1

[16] = compound: CC(C)C1=C2N=C(C=C(N2N=C1)NCC3=CC=CC=C3)NCCCCCCN
In short: as §1

[17] = compound: CC(C)C[C@@H](C=O)NC(=O)[C@H](CC(C)C)NC(=O)[C@H](CC(C)C)NC(=O)OCc1ccccc1
In short: as §1

[18] = compound: CC(C)N(C[C@H]1O[C@@H](n2cnc3c(N)ncnc32)[C@H](O)[C@@H]1O)[C@H]1C[C@@H](CCc2nc3cc(C(C)(C)C)ccc3[nH]2)C1 [pinometostat]
In short: as §1

[19] = compound: CC1=C(C(CC(=O)N1)C2=CC=C(C=C2)C(F)(F)F)C(=O)NC3=C(C=C4C(=C3)C=NN4)F
In short: as §1

[20] = compound: CC1=C(C2=C(C=C1)C(=O)C3=CC=CC=C3N2CCCN)C
In short: as §1

UniProt Q7Z3C6, sequence (Q7Z3C6 whole entry, looked up): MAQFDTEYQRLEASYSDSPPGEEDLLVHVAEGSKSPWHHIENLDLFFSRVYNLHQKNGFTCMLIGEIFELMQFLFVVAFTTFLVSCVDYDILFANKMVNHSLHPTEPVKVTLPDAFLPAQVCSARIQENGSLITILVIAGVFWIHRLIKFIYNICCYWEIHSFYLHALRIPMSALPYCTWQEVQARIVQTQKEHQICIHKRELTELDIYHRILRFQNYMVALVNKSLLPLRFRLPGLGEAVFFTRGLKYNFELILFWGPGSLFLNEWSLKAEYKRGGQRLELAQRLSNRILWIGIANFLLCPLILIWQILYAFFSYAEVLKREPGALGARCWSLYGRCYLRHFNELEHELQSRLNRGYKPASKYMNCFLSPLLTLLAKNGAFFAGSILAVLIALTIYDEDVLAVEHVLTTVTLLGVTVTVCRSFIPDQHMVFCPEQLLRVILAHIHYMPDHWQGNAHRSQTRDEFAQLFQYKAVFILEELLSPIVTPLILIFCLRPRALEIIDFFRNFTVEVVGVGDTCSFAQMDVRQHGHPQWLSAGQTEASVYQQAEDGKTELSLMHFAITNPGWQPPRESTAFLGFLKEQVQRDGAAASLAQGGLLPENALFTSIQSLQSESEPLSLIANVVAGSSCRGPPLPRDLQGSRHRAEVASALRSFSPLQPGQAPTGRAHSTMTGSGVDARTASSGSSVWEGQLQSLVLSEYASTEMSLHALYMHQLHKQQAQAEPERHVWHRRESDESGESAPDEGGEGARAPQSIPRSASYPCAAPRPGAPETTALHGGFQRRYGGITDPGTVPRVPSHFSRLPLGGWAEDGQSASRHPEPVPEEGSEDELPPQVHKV
UniProt Q9H8Y5, sequence (Q9H8Y5 whole entry, looked up): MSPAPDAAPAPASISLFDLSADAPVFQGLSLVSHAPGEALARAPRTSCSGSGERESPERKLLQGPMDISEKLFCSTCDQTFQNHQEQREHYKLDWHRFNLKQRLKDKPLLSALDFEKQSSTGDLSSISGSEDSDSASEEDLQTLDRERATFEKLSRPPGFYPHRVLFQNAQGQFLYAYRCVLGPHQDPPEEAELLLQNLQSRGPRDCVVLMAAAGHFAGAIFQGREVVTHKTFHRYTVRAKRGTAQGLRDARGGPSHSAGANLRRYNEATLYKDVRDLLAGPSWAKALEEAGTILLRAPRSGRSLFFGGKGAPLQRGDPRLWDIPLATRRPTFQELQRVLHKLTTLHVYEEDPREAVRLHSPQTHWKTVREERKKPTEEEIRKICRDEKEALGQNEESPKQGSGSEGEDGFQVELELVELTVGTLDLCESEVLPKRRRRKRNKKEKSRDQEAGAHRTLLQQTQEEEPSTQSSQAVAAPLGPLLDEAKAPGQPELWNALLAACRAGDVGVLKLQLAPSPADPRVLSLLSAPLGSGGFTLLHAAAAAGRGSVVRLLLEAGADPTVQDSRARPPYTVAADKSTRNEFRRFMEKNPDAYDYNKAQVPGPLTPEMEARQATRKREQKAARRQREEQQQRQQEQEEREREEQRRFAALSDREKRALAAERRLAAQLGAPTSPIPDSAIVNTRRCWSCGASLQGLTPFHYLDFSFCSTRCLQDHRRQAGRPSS
UniProt Q53FZ2, sequence (Q53FZ2 whole entry, looked up): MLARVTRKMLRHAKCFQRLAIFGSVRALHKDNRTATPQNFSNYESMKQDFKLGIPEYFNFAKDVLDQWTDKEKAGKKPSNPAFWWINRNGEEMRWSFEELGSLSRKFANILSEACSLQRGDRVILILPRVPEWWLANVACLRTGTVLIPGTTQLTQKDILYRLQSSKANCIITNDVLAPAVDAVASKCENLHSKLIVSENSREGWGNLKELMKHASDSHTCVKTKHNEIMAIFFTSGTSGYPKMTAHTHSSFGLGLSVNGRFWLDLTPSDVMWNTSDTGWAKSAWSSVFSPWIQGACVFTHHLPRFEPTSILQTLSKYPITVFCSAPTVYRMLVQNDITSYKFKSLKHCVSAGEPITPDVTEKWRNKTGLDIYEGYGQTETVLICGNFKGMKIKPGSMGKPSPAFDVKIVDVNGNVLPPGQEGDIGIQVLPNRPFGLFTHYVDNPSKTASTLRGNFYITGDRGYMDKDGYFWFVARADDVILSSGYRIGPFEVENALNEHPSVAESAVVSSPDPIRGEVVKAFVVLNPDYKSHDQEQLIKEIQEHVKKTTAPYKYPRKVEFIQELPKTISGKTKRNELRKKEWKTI
UniProt Q96GS6, sequence (Q96GS6 whole entry, looked up): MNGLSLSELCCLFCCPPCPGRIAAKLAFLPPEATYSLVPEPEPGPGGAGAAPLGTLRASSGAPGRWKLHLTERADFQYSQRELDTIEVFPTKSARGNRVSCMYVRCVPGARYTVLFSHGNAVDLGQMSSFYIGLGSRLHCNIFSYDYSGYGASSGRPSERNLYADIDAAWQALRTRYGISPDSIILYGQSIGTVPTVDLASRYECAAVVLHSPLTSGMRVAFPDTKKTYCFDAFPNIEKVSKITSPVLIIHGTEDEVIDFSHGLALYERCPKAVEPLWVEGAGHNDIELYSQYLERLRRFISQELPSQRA
UniProt P10398, sequence (P10398 whole entry, looked up): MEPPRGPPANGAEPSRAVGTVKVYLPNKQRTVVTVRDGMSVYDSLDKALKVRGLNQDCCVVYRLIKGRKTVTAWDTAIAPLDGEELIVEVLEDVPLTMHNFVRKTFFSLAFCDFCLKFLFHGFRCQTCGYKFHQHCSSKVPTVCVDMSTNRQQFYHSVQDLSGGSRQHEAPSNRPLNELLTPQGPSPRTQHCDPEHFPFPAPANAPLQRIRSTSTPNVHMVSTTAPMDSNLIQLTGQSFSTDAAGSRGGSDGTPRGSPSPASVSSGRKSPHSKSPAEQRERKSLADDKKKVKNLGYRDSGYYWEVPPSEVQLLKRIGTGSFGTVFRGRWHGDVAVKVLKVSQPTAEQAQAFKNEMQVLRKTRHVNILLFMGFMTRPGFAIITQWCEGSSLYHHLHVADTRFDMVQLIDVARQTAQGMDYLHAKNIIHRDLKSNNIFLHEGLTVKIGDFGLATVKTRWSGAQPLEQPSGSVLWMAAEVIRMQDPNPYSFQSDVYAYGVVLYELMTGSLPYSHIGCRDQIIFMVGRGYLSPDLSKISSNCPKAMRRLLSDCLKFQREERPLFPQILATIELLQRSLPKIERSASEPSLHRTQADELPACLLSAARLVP
UniProt Q13444, sequence (Q13444 whole entry, looked up): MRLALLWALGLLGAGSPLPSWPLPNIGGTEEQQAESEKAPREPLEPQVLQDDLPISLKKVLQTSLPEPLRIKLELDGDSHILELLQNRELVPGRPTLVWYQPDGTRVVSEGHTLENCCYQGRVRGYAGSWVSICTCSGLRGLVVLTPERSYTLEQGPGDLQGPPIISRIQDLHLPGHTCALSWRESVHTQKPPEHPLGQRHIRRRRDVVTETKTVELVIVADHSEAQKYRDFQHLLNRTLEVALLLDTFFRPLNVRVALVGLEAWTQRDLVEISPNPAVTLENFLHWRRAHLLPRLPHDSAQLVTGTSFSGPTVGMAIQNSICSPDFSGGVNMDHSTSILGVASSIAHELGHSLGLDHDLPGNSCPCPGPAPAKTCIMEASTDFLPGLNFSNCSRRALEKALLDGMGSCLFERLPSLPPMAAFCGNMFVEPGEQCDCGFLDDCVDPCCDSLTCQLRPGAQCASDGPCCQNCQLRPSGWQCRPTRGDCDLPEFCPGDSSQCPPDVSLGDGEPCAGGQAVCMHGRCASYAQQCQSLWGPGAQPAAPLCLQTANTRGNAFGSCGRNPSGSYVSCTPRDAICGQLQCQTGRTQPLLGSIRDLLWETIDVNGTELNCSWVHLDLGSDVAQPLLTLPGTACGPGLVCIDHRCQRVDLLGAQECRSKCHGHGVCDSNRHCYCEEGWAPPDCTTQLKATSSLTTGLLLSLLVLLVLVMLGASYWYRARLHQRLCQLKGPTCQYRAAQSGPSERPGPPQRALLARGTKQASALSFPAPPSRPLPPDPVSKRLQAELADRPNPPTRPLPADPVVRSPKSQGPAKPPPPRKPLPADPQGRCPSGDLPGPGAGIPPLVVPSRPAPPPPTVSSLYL
UniProt P53367, sequence (P53367 whole entry, looked up): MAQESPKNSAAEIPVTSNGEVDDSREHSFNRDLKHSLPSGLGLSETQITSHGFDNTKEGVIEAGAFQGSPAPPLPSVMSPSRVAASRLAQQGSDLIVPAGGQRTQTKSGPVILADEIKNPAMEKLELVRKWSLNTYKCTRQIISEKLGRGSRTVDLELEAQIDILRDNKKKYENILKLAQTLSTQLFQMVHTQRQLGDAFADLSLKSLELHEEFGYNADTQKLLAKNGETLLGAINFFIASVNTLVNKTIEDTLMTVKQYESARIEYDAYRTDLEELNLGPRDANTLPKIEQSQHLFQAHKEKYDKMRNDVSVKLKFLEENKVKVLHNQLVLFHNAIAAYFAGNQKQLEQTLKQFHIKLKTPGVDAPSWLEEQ
UniProt Q14137, sequence (Q14137 whole entry, looked up): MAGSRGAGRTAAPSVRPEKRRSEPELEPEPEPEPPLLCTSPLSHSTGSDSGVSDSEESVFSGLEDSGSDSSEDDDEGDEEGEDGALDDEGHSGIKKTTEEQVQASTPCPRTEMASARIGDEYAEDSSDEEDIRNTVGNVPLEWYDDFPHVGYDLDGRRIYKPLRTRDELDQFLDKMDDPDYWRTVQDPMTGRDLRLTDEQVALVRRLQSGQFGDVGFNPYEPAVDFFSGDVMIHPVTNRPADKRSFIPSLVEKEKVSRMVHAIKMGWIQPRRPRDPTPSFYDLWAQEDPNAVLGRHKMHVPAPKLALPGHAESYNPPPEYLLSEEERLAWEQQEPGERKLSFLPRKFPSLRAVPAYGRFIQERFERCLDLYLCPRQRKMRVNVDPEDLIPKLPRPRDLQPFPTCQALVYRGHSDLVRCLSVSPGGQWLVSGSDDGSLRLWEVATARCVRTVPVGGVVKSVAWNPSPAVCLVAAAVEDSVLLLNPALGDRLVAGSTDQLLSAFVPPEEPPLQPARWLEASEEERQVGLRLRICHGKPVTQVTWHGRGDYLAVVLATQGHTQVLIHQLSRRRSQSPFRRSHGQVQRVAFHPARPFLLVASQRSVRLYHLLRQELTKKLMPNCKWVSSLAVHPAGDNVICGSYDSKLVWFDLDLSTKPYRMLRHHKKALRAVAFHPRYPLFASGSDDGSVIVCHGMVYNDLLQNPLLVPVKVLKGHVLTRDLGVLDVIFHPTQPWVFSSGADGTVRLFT

Target | log2 fold change [1] | log2 fold change [2] | log2 fold change [3] | log2 fold change [4] | log2 fold change [5] | log2 fold change [6] | log2 fold change [7] | log2 fold change [8] | log2 fold change [9] | log2 fold change [10] | log2 fold change [11] | log2 fold change [12] | log2 fold change [13] | log2 fold change [14] | log2 fold change [15] | log2 fold change [16] | log2 fold change [17] | log2 fold change [18] | log2 fold change [19] | log2 fold change [20]
ATP1A1 (UniProt P05023) | 0.003 | 0.02 | 0.017 | -0.012 | -0.036 | 0.012 | -0.017 | -0.032 | -0.015 | 0.057 | 0.071 | 0.03 | 0.007 | -0.029 | -0.006 | 0.182 | -0.002 | -0.006 | 0.001 | 0.009
AURKA (UniProt O14965) | 0.181 | 0.018 | -0.055 | -0.061 | -0.08 | -0.028 | 0.028 | 0.462 | 0.707 (active) | -0.313 | -0.05 | 0.193 | 0.914 (active) | 0.062 | -0.056 | -0.128 | 0.16 | 0.033 | 0.001 | 0.059
ADAM15 (UniProt Q13444) | 0.314 | 0.154 | 0.03 | -0.223 | 0.035 | 0.068 | 0.043 | 0.08 | -0.042 | 0.013 | -0.026 | 0.045 | -0.199 | 0.024 | 0.008 | 0.14 | 0.053 | 0.046 | 0.027 | 0.033
ATP7B (UniProt P35670) | -0.005 | 0.073 | -0.037 | 0.051 | 0.119 | 0.01 | 0.077 | -0.009 | -0.075 | -0.052 | -0.022 | -0.033 | 0.077 | 0.043 | 0.003 | 0.011 | 0.015 | 0.056 | -0.124 | 0.061
ANKZF1 (UniProt Q9H8Y5) | 0.142 | 0.032 | -0.141 | 0 | 0.015 | -0.108 | -0.035 | -0.039 | 0.057 | -0.022 | -0.052 | 0.031 | -0.19 | 0.189 | 0 | -0.065 | 0.192 | 0.136 | 0.034 | -0.069
ACSM3 (UniProt Q53FZ2) | 0.078 | 0.01 | 0.076 | -0.235 | 0.088 | -0.009 | -0.078 | -0.072 | 0.009 | 0.01 | 0 | -0.021 | -0.11 | -0.003 | -0.397 (active) | -0.155 | -0.086 | 0.046 | -0.001 | 0.041
BOP1 (UniProt Q14137) | -0.003 | 0.038 | -0.144 | 0 | -0.053 | 0.041 | -0.153 | -0.014 | 0.043 | 0.036 | -0.039 | 0.01 | -0.083 | 0.041 | 0.119 | -0.068 | 0.031 | 0.021 | 0.01 | -0.078
BCL9L (UniProt Q86UU0) | 0.01 | -0.256 | -0.008 | 0.049 | 0.036 | -0.048 | -0.128 | 0.07 | -0.052 | 0.091 | -0.045 | 0 | 0.04 | -0.024 | -0.009 | 0.015 | 0.092 | 0.013 | 0.006 | 0.101
ACBD6 (UniProt Q9BR61) | 0.056 | -0.031 | 0.134 | 0.108 | 0.007 | 0.011 | -0.078 | 0.073 | -0.186 | -0.216 | -0.072 | 0.009 | 0.477 (active) | -0.169 | -0.068 | 0.173 | 0.159 | 0.008 | 0.023 | 0.074
ARAF (UniProt P10398) | 0.014 | 0.096 | 0.061 | 0.014 | 0.26 | -0.012 | 0.077 | -0.187 | -0.017 | 0.035 | 0.011 | 0.005 | -0.13 | 0.097 | -0.064 | -0.056 | 0.021 | 0.043 | -0.018 | 0.041
ACSL4 (UniProt O60488) | 0.16 | 0.02 | -0.021 | 0.727 (active) | 0.13 | 0.024 | 0.226 | 0.357 (active) | -0.058 | -0.002 | -0.067 | 0.001 | 0 | 0.049 | -0.237 | -0.443 (active) | 0.038 | 0.098 | 0.019 | 0
ARFIP1 (UniProt P53367) | 0.217 | -0.121 | 0.087 | 0.094 | 0.115 | 0.62 | -0.126 | -0.013 | 0 | 0.044 | -0.034 | -0.117 | -0.075 | -0.104 | -0.031 | -0.011 | -0.029 | 0.006 | 0.014 | 0.164
ATG9A (UniProt Q7Z3C6) | 0.044 | 0.03 | 0.057 | -0.003 | 0.047 | 0.021 | 0.045 | -0.005 | -0.026 | -0.023 | 0 | 0.081 | -0.091 | -0.023 | -0.056 | -0.176 | 0.06 | 0.015 | -0.003 | 0.038
ARFGAP1 (UniProt Q8N6T3) | -0.017 | 0.131 | 0.086 | -0.072 | -0.017 | -0.018 | -0.069 | 0.035 | -0.037 | 0.001 | -0.008 | 0.005 | -0.013 | 0.07 | -0.012 | -0.11 | -0.017 | -0.027 | 0.02 | 0.002
ABHD17A isoform 2 (UniProt Q96GS6) | 0 | -0.011 | -0.028 | 0.223 | 0.035 | 0.042 | 0.017 | 0.008 | -0.068 | 0.11 | 0.076 | 0.001 | -0.042 | -0.034 | -0.078 | -0.126 | 0.062 | 0.079 | -0.042 | 0.077
BRAP (UniProt Q7Z569) | 0.114 | 0.09 | 0.022 | 0.012 | 0.001 | 0.032 | 0.172 | -0.023 | -0.07 | -0.059 | -0.032 | -0.066 | -0.018 | 0.16 | -0.016 | -0.11 | -0.093 | 0.033 | 0.026 | 0.263 (active)
